Inconclusive results are not listed. Unmarked numbers belong to inactive results. Activity calls are given as the source filed them. The call rests on the fitted dose curve; in most records, active means well fitted curve in the direction sought with a large enough effect in the repeat runs; inconclusive means weak or mixed curves; inactive means no such curve, though single readings can be large; an effect the other way counts as inactive or inconclusive.
target: Nuclear receptor subfamily 1 group I member 2 (Homo sapiens) (UniProt O75469); assay: CYP3A4 induction through human pregnane X receptor (PXR) by small molecules, qHTS assay (AID 1346984); details: DPX-2 HepG2 PXR, CYP3A4-luciferin luminescence, 24 h; series mostly up to 46.1 µM; activation: at the top concentration; further: nearly all actives have a fitted effect of over 40% in size
Procedure, shortened: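 Steps: seed DPX-2 cells, 5 hr at 37C; pin-transfer compounds; 24 hr at 37C; add Luciferin-IPA (3uM final), 3 hr at 37C; add One-Glo, 30 min RT; read luminescence.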
On the % scale 0 is the no-effect control and ±100 the full control effect.

Compared with COc1ccc(S(=O)(=O)N2c3ccc(Cl)cc3[C@@](O)(c3ccccc3Cl)[C@H]2C(=O)N2CCC[C@@H]2C(N)=O)cc1OC, COc1cc(C(=S)N2CCOCC2)cc(OC)c1OC is lower in “activation” value: 25.1% for the first, -2.54% for the second.

Going from CC(=C(CCOC(=O)C(C)C)SSC(CCOC(=O)C(C)C)=C(C)N(C=O)Cc1cnc(C)nc1N)N(C=O)Cc1cnc(C)nc1N to C[C@H](CCC(=O)O)[C@H]1CC[C@H]2[C@@H]3C(=O)C[C@@H]4CC(=O)CC[C@]4(C)[C@H]3CC(=O)[C@]12C, the “activation” value rises from -1.89% to -0.646%.

CC(CC=O)CCCC(C)(C)O (centres undefined) was tested, and the “activation” value was 0.659%.

First: CCOC(=O)c1ccc(OC(=O)CCCCCN=C(N)N)cc1
Second: CO[C@@H]1[C@@H](OC(N)=O)[C@@H](O)[C@H](Oc2ccc3c(O)c(NC(=O)c4ccc(O)c(CC=C(C)C)c4)c(=O)oc3c2C)OC1(C)C
The “activation” value of the first is higher: 4.64% [at 20.6 µM] for the first, -0.601% [at 20.6 µM] for the second.

target: Nuclear receptor subfamily 1 group I member 2 (Homo sapiens) (UniProt O75469); assay: Human pregnane X receptor (PXR) activation by small molecules, qHTS assay (AID 1346985); details: DPX-2 HepG2 CYP3A4-luciferase, 24 h; series mostly up to 38.3 µM; activation: at the top concentration; further: nearly all actives have a fitted effect of over 40% in size; further: potency means the concentration at half of the fitted maximal effect
Procedure, shortened: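 DPX-2 cells (HepG2 co-transfected with a PXR response element and a CYP3A4-promoter luciferase construct) were seeded at 2,000 per well, rested 5 hr at 37C, then exposed to DMSO-dissolved compounds for 24 hr. Activation was read as luciferase luminescence.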

With COc1ccc(S(=O)(=O)N2c3ccc(Cl)cc3[C@@](O)(c3ccccc3Cl)[C@H]2C(=O)N2CCC[C@@H]2C(N)=O)cc1OC the Potency was 14.1 µM (active).

First: CCOC(=O)c1ccc(OC(=O)CCCCCN=C(N)N)cc1
Second: CO[C@@H]1[C@@H](OC(N)=O)[C@@H](O)[C@H](Oc2ccc3c(O)c(NC(=O)c4ccc(O)c(CC=C(C)C)c4)c(=O)oc3c2C)OC1(C)C
The “activation” value of the first is lower: -3.75% [at 17.1 µM] for the first, 3.43% [at 17.1 µM] for the second.

First: CC(=C(CCOC(=O)C(C)C)SSC(CCOC(=O)C(C)C)=C(C)N(C=O)Cc1cnc(C)nc1N)N(C=O)Cc1cnc(C)nc1N
Second: C[C@H](CCC(=O)O)[C@H]1CC[C@H]2[C@@H]3C(=O)C[C@@H]4CC(=O)CC[C@]4(C)[C@H]3CC(=O)[C@]12C
The “activation” value of the first is higher: 5.48% for the first, -4.03% for the second.

First: CC(CC=O)CCCC(C)(C)O (centres undefined)
Second: COc1cc(C(=S)N2CCOCC2)cc(OC)c1OC
The “activation” value of the first is higher: 6.82% for the first, 1.69% for the second.

target: Cytochrome P450 2D6 (Homo sapiens) (UniProt P10635); assay: Cytochrome P450 Family 2 Subfamily D Member 6 (CYP2D6) small molecule antagonists: luciferase reporter qHTS assay (AID 1671196); details: P450-Glo CYP2D6 enzyme assay, luciferin luminescence, 1 h; series mostly up to 115 µM; activity change, negative = inhibition: at the top concentration; further: nearly all actives have a fitted effect of over 50% in size; further: potency means the concentration at half of the fitted maximal effect
Sequence (P10635 whole entry, looked up): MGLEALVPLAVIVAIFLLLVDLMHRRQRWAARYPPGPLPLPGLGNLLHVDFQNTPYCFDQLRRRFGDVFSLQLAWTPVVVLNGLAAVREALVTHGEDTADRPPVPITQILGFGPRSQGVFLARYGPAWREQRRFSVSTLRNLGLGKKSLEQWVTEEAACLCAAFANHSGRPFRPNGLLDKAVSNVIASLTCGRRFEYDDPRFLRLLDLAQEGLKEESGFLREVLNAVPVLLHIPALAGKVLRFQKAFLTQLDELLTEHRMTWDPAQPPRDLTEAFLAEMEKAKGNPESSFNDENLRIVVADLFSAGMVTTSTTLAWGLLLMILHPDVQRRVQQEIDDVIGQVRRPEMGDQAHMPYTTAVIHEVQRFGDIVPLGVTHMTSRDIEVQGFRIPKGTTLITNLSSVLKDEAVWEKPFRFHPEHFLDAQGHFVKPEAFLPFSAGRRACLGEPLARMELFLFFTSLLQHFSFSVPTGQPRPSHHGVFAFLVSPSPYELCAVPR
Procedure, shortened: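 P450-Glo format: CYP2D6 converts a proluciferin substrate to luciferin in an NADPH-driven reaction lasting 1 h at room temperature. Light output, proportional to CYP2D6 activity, reflects interference by test chemicals.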

Going from COc1ccc(S(=O)(=O)N2c3ccc(Cl)cc3[C@@](O)(c3ccccc3Cl)[C@H]2C(=O)N2CCC[C@@H]2C(N)=O)cc1OC to CO[C@@H]1[C@@H](OC(N)=O)[C@@H](O)[C@H](Oc2ccc3c(O)c(NC(=O)c4ccc(O)c(CC=C(C)C)c4)c(=O)oc3c2C)OC1(C)C, the “activity change, negative = inhibition” value rises from -9.22% [at 53 µM] to -8.33% [at 53 µM].

First: CC(=C(CCOC(=O)C(C)C)SSC(CCOC(=O)C(C)C)=C(C)N(C=O)Cc1cnc(C)nc1N)N(C=O)Cc1cnc(C)nc1N
Second: C[C@H](CCC(=O)O)[C@H]1CC[C@H]2[C@@H]3C(=O)C[C@@H]4CC(=O)CC[C@]4(C)[C@H]3CC(=O)[C@]12C
The “activity change, negative = inhibition” value of the first is lower: -19.5% [at 53 µM] for the first, -0.523% [at 53 µM] for the second.

First: c1ccc2c(c1)ccc1c3ccccc3ccc21
Second: Cc1ccc2ccc(Cl)cc2n1
The “activity change, negative = inhibition” value of the first is lower: -2.83% [at 53 µM] for the first, 1.36% [at 53 µM] for the second.

First: COCCc1ccc(OCC2CO2)cc1 (centres undefined)
Second: COc1cc(C(=S)N2CCOCC2)cc(OC)c1OC
The “activity change, negative = inhibition” value of the first is lower: -5.68% [at 53 µM] for the first, 0.57% [at 53 µM] for the second.

In the case of CCCCCCCC/C=C\CCCCCCCC(=O)OCCCC, the activity change, negative = inhibition is reported as -8.07% [at 23.6 µM].

CCOC(=O)c1ccc(OC(=O)CCCCCN=C(N)N)cc1 was tested, and the Potency was 0.309 µM (active).
CCCN1C[C@H](CSC)C[C@@H]2c3cccc4[nH]cc(c34)C[C@H]21 was tested, and the Potency was 0.155 µM (active).
For CC(CC=O)CCCC(C)(C)O (centres undefined), the Potency was 39.7 µM (active).

With COC(=O)C1CC(=O)C(C(=O)OC)CC1=O (centres undefined) the activity change, negative = inhibition was -3.24% [at 10.5 µM].

Going from CC(C)CCCC(C)(C)O to CCCOC(=O)C(C)O (centres undefined), the “activity change, negative = inhibition” value falls from -0.655% to -9.69%.

Compared with CCCCOC(=O)c1ccccc1, O=C(OCc1ccccc1)C(=O)OCc1ccccc1 is lower in “activity change, negative = inhibition” value: -2.81% for the first, -9.76% for the second.

First: C=Cc1ccccn1
Second: c1ccc2nccnc2c1
The “activity change, negative = inhibition” value of the first is higher: -11.8% for the first, -12.6% for the second.

In the case of O=C1O[C@@H]2[C@@H](O)[C@H](O)O[C@@H]2[C@H]1O, the “activity change, negative = inhibition” value is reported as 0.167%.
